Our source for the Inhibition values is ChEMBL document CHEMBL4513149, “CO-ADD screening of MMV (CH) - MMV compounds” (2021).

Potency and affinity values are given separately.

The test system of the test is Staphylococcus aureus. The conditions noted are these: Concentration 20 uM; ASSAY_TEST Inhibition of Bacterial Growth; detection method Absorption (OD600); MEDIA CAMHB; plate type 384well; NBS; CORNING #3640; time 18 hr.
As a reminder, the Inhibition is the drop in the measured response relative to a control, in per cent. As to `Nc1cccnc1Nc1ccc(Cl)cc1`, the Inhibition was determined as 2.93%.

Turning to `CC(=O)Nc1ccc(-c2noc(CC3CCCN(Cc4cccc(F)c4C)C3)n2)cc1` (stereo not given), the Inhibition is recorded as 14.07%.

Turning to `COc1ccc(-c2nn(C(C)C)c3ncnc(N)c23)cc1OC`, the Inhibition worked out at 14.97%.

Turning to `CC(C)C(NC(=O)Cc1cccc2ccccc12)C(=O)Nc1cccc(C#N)c1` (stereo not given), the Inhibition is on record as 17.14%.

For the molecule `COc1ccc(OC(C)C(=O)Nc2ccc(Cl)cc2C)cc1` (stereo not given), the Inhibition is reported as 11.95%.

In the case of `Nc1ncnc2[nH]nc(Cc3cccc4ccccc34)c12`, the Inhibition came to 12.91%.

Regarding `O=C(NCCc1ccn(-c2ccccc2)n1)C1CCCCC1`, the Inhibition turned out to be 6.55%.

With `CC(C)NCC(=O)Nc1cccc(C(=O)Nc2cccc(C(F)(F)F)c2)c1`, the Inhibition is recorded as 3.81%.

As for `CC(C)n1nc(-c2cc3c(Cl)cccc3[nH]2)c2c(N)ncnc21`, the Inhibition is recorded as 11.03%.

`COc1ccc(CN2CCOc3ccc(C(C)(O)CN(C)C)cc3C2)cc1C` (stereo not given): the Inhibition stood at 19.53%.

Turning to `CCN(CC)CCCCCCNc1cc(OC)cc2c(C)ccnc12.Cc1ccc(S(=O)(=O)O)cc1`, the Inhibition is on record as 18.42%.

Take `CN1CCN(c2nccc3nc(-c4ccc(F)c(F)c4)[nH]c23)CC1`: the Inhibition was 17.33%.

As to `CCCc1ccc(S(=O)(=O)Nc2ccc(CN3CCN(CC4CC4)CC3)cc2)cc1`, the Inhibition was found to be 18.92%.

Consider `N#Cc1ccc(-c2ccc(OCC(N)=O)cc2)cc1`, for which the Inhibition came to 6.41%.

In the case of `COc1ccc(Cl)cc1NC(=O)CN(C)C(=O)c1cnn(-c2ccccc2)n1`, the Inhibition is 8.96%.

In the case of `Cc1cc(Cl)ccc1NC(=O)CCc1ccc(S(=O)(=O)NCC(C)C)cc1`, the Inhibition is reported as 6.84%.

Turning to `CCc1ccc(S(=O)(=O)Nc2cc(CN3CCN(CCC(C)C)CC3)ccc2C)cc1`, the Inhibition was determined as 21.02%.

On to `CCc1cc(=O)n(C)c(SC(C)C(=O)Nc2ccc(F)cc2)n1` (stereo not given), for which the Inhibition stood at 4.54%.

`CC(C)/N=c1\cc2n(-c3ccc(Cl)cc3)c3ccccc3nc-2cc1Nc1ccc(Cl)cc1` [CLOFAZIMINE]: the Inhibition is given as 59.44%.

On to `Cc1cc(C)cc(COc2ccc3c(C)c(CCC(=O)O)c(=O)oc3c2C)c1`, for which the Inhibition worked out at 19.34%.

In the case of `CC(C)C(C(=O)Nc1ccc(S(=O)(=O)N(C)C)cc1)c1ccc(Cl)cc1` (stereo not given), the Inhibition came to 3.5%.

For the molecule `CC(=O)N1CCc2cc3nc(C)cc(C)c3cc21`, the Inhibition was 14.4%.

Take `CCc1nc2ccc(Cl)cn2c1C(=O)NCc1ccc(N2CCC(c3ccc(OC(F)(F)F)cc3)CC2)cc1` [TELACEBEC]: the Inhibition stood at 17.2%.

Regarding `Cc1ccc(NC(=O)c2nc[nH]c2C(=O)Nc2nc3ccccc3[nH]2)c(C)c1`, the Inhibition worked out at 23.22%.

For the molecule `c1ccc2c(c1)CN(CC1CC1)CC1(CCN(Cc3c[nH]c4cnccc34)CC1)O2`, the Inhibition is 14.8%.

In the case of `FC(F)(F)c1cc(NCCc2ccccc2)nc(-c2ccccn2)n1`, the Inhibition is -9.89%.

On to `Cc1ccc(-c2cc(C(=O)Nc3cccnc3)c3cc(Br)ccc3n2)cc1`, for which the Inhibition is 16.17%.

Regarding `O=C(NCc1cc(Cl)cc(Cl)c1)c1c(C(F)(F)F)nc2ccccn12`, the Inhibition came to 22.39%.

`COc1nc2ccc(Br)cc2cc1[C@@H](c1ccccc1)[C@@](O)(CCN(C)C)c1cccc2ccccc12.O=C(O)C(F)(F)F`: the Inhibition came to 17.15%.

Consider `CCOC(=O)c1c(NC(=O)c2c(F)c(F)c(F)c(F)c2F)sc(C(N)=O)c1C`, for which the Inhibition amounted to 12.42%.

In the case of `NC(=O)c1cc(Br)ccc1OCCOc1ccccc1`, the Inhibition turned out to be 12.29%.

As to `CCC(Sc1nc2ccccc2o1)C(=O)Nc1nccs1` (stereo not given), the Inhibition is 18.2%.

Take `Clc1ccc(CCNc2cc(-c3ccccc3)nc3ncnn23)cc1`: the Inhibition is given as 16.06%.

Consider `Cc1cc(OCC(=O)NCc2ccccc2)c2cc(Br)ccc2n1`, for which the Inhibition amounted to 11.48%.

`CC(C)=CCC/C(C)=C\CNCCNC1C2CC3CC(C2)CC1C3` (stereo not given): the Inhibition was determined as 37.58%.
